# Lassa entry inh = inhibitors of Lassa virus binding or cell entry | Lassa virus pseudotype entry inhibition, cell reporter | AID 540256 | Potency, µM (doses to about 37.9 µM), for inactives: top-dose activity change, negative = inhibition, hits mostly inhibitors | hit rate 1.2% among 300,000; calls by dose curve; tested in HEK293 cells; note: potency is the fitted concentration of half-maximal effect; % is set by controls: 0 for no effect and ±100 for the full control effect; nearly all actives have a fitted effect of over 50% in size
# SARS PLpro yeast = inhibitors of SARS-CoV papain-like protease in yeast. S. cerevisiae expressing SARS-CoV PLpro, growth rescue. hit rate 0.19% among 330,000. Potency, µM (highest dose often 32.9 µM), without a hit: at the top dose activity, positive = growth rescue, actives largely listed as activators; calls by dose curve; note: potency is the fitted concentration of half-maximal effect; 0% is about no effect; nearly all actives have a fitted effect of over 55% in size
# Marburg entry inh = Marburg virus entry inhibition | hit rate 1.8% among 300,000 | Marburg virus pseudotyped entry inhibition, cell reporter | Potency, µM (top dose mostly 37.8 µM), inactives show top-dose activity change, negative = inhibition, hits mostly inhibitors | AID 540276; calls by dose curve; tested in HEK293 cells; note: potency is the fitted concentration of half-maximal effect; % is set by controls: 0 for no effect and ±100 for the full control effect
# HCV inh = blocks hepatitis C virus; Potency, µM (titrated, usually from 41.8 µM), inactives show top-dose activity change, negative = inhibition, most hits filed as inhibitors; Huh7.5.1 HCVcc-Cre infection, luciferase reporter, 44 h; AID 651820; hit rate 3.4% among 340,000; active = well fitted inhibition curve with a large enough effect; inconclusive = small, poorly fitted or top-dose-only effect, or another doubt; inactive = no such curve, though single readings can be large or run the other way; note: potency is the fitted concentration of half-maximal effect; % is set by controls: 0 for no effect and ±100 for the full control effect
#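 Infectious HCVcc-Cre (~0.5 moi) was added to cells just after compound, with cells seeded 4 h earlier at 1,000 per well. Luciferase activity after 44 h culture reported infection; substrate was incubated 15 min at room temperature before reading.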
# HCMV antiviral = inhibitors of human cytomegalovirus. HFF cells, HCMV-luciferase reporter, 72 h; stronger effect = lower value. activity change, negative = inhibition, % at 57.5 µM. hit rate 4.5% among 410,000; in the data active = activity change below about -60%; inconclusive = no clear call, values can overlap the other calls; inactive = above about -39%; note: % is set by controls: 0 for no effect and ±100 for the full control effect
#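 Human foreskin fibroblasts infected with luciferase-reporter HCMV at MOI 1 PFU/cell, compounds at two doses. Luciferase measured 72 h post infection; normalized to buffer-only basal and Salinomycin (10uM) controls.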
# FMDV inh = foot and mouth disease virus antiviral activity. FMDV antiviral cell-based qHTS. Potency, µM (highest dose often 57.9 µM), for the others: top-dose activity change, negative = inhibition, actives largely listed as inhibitors. hit rate 1.2% among 410,000; calls by dose curve; tested in HEK293T cells; note: read-out not given here; potency is the fitted concentration of half-maximal effect; % is set by controls: 0 for no effect and ±100 for the full control effect; nearly all actives have a fitted effect of over 45% in size
# * = called active by the depositor; ? = inconclusive; nt = not tested or not shown; [ ] = remark or other dose. Shown are actives, neighbours in structure and some others; about 8% of the full set was active somewhere.
SMILES,Lassa entry inh,SARS PLpro yeast,Marburg entry inh,HCV inh,HCMV antiviral,FMDV inh
COc1ccc(S(=O)(=O)Nc2ccc(F)cc2)cc1N(C)S(=O)(=O)c1ccc(Cl)cc1,?,?,21µM*,?,-72*,nt
CCC1(C2CCN(C(=O)c3ccc(C)cc3C)CC2)NC(=O)N(CCc2scnc2C)C1=O (stereo not drawn),nt,nt,nt,nt,nt,21%
COCc1cc(=O)[nH]c(Nc2nc3ccc(C)cc3o2)n1,?,-5%,?,?,-102*,?
COC(=O)c1ccccc1NC(=S)N(Cc1ccc2c(c1)OCO2)Cc1cc2cc(OC)ccc2[nH]c1=O,?,?,?,11µM*,?,-11%
CCOc1ccc(N(CC)S(=O)(=O)N2CCCC(C(=O)Nc3ccc(OC)c(OC)c3)C2)cc1 (stereo not drawn),-29%[46.1 µM],nt,nt,nt,-4,?
CCOC(=O)c1c(NC(=O)CN2CCCc3ccccc32)sc(C)c1C,-19%,-5%,?,3.2µM*,-36,-22%
Cc1coc2c(C)c3oc(=O)c(CCC(=O)NCc4ccccn4)c(C)c3cc12,nt,-14%,nt,?,?,-10%
CCOC(=O)c1cccc(NC(=O)c2ccc(NC(=O)c3ccco3)cc2)c1,nt,-3%,nt,?,-64*,?
Cc1ccc(NS(=O)(=O)c2ccc(Br)s2)nc1,-8%,4%,-1%[46.1 µM],3.5µM*,?,36%
NS(=O)(=O)c1ccc(NC2=CC(=O)C(=O)c3ccccc32)cc1,0%[46.1 µM],nt,5%[46.1 µM],16µM*,50,25µM*
COc1cccc(OC)c1C(=O)Nc1ccc2c(c1)N(S(=O)(=O)c1cccs1)CCC2,nt,3%,nt,-21%,-36,13%
CCN1/C(=C\C=C\C2=[N+](CC)c3ccccc3C2(C)C)C(C)(C)c2ccccc21,0.79µM*,-33%,0.71µM*,0.56µM*,nt,35µM*
Cc1c(C(=O)NCc2ccc(Cl)c(Cl)c2)sc(=O)n1Cc1ccc(S(C)(=O)=O)cc1,nt,nt,nt,nt,-80*,35µM*
CCOC(=O)c1cc(-c2ccc(F)cc2)n(CCC(=O)NC2CCC(C)CC2)c1C (stereo not drawn),0%[46.1 µM],nt,nt,nt,0,-16%
CN1C(=O)/C(=C/c2ccccc2F)Sc2ccc(C(=O)NCC3CCCO3)cc21 (stereo not drawn),nt,-7%,nt,-13%,-5,-25%
CC(=O)Cn1ncc(Br)c(Br)c1=O,?,-1%,?,?,-105*,?
CCOC(=O)c1c(S(=O)(=O)N2CCCC(C(=O)Nc3ccc(C)cc3C)C2)c(C)n(CC)c1C (stereo not drawn),-11%[46.1 µM],nt,nt,nt,-9,0%
S=c1[nH]nc(Cc2ccc(Br)cc2)n1/N=C/c1ccc(Cl)cc1,?,1%,?,10%,-67*,-20%
CC(C)(C)NC(=O)CSc1ncnc2c1nnn2Cc1ccccc1Cl,18µM*,2%,?,?,32,?
Cc1nn(-c2ccccc2)c(N2CCCC2)c1/C=N/NC(=O)c1cc(-c2cccnc2)nc2ccccc12,?,-5%,?,14µM*,38,-11%
O=C(OCc1nc2ccccc2s1)c1ccccc1O,4%,-2%,20%[46.1 µM],?,-24,26%
COC(=O)/C(=C/c1cccnc1)NC(=O)c1ccccc1,0%,8%,26%,6%,33,-16%
O=C(c1ccc(C(F)(F)F)cc1)C1CCCN(Cc2ccc(CO)o2)C1 (stereo not drawn),nt,0%,nt,-9%,-37,-5%
COc1ccc2[nH]cc(CCCN3C(=O)c4ccccc4C3=O)c2c1,11µM*,-12%,?,-24%,-36,-19%
Cc1cc(=O)oc2cc(NC(=O)c3cccc(Br)c3)ccc12,?,?,0%,0%,-74*,32%
Fc1ccc(-c2cn3cc(Cc4ccc(Cl)cc4)sc3n2)cc1,16%[46.1 µM],nt,?,nt,88,44%
CCOC(=O)c1ccc(NC2=CC(=O)C(=O)c3ccccc32)cc1,?,-2%,?,-16%,20,-3%
COc1ccc(/C=N/Nc2ncc(C(F)(F)F)cc2Cl)cc1OC,3%,-18%,13µM*,?,-31,-14%
COc1ccccc1CNC(=O)c1ccc2c(c1)sc1nc(-c3ccc(F)cc3)cn12,12%[46.1 µM],nt,nt,nt,nt,-18%

# Assay outcomes: PubChem, National Center for Advancing Translational Sciences (NCATS)
